PubChem BioAssay (EPA / NIEHS)
Where “and” joins values, the source holds several entries; their conditions need not be identical. Identical values can stand only once. Some compounds were tested as several samples or in several runs, with calls that do not always agree. Calls of active or inactive are those of the source. How the source made its calls: active means hit-call score of the fitted dose curve at least 0.9, where 1 is the maximum; inactive means score below 0.9.

Assay: ATG_NF_kB_CIS: Attagene CIS-FACTORIAL HepG2 Assay for human Nuclear Factor Kappa B (NF-kB) (AID 2282991)
Conditions: HepG2 Attagene cis-factorial NF-kB reporter mRNA; actives raise or lower the signal
Description: ATG_CIS is a cell-based, multiplexed-readout assay that uses HepG2, a human liver cell line, with measurements taken at 24 hours after chemical dosing in a 24-well plate.ATG_NF_kB_CIS is one of 52 assay component(s) measured or calculated from the ATG_CIS assay. It is designed to make measurements of mRNA induction, a form of inducible reporter, as detected with fluorescence intensity signals by Reverse transcription polymerase chain reaction (RT-PCR) and Capillary electrophoresis technology.Data from the assay component ATG_NF_kB_CIS was analyzed into 1 assay endpoint. This assay endpoint, ATG_NF_kB_CIS, was analyzed with bidirectional fitting relative to DMSO as the negative control and baseline of activity. Using a type of inducible reporter, measures of mRNA for gain or loss-of-signal activity can be used to understand the reporter gene at the transcription factor-level as they relate to the gene NFKB1. Furthermore, this assay endpoint can be referred to as a primary readout, because this assay has produced multiple assay endpoints where this one serves a reporter gene function. To generalize the intended target to other relatable targets, this assay endpoint is annotated to the dna binding intended target family, where the subfamily is NF-kappa B.
Human liver HepG2 cells are transiently transfected with multiple reporter transcription units (MRTUs) in 6-well plates using FuGene 6 reagent (Roche; 3 ml FuGene/1 mg DNA). The MRTU constructs are regulated by a cis-regulating element (promoter). […] A major difference between the CIS and TRANS system is that in CIS activities of endogenous TFs are measured, whereas the TRANS assay evaluates changes in activities of exogenous, chimeric NR-Gal4 proteins. […] At the end of 24 hour incubation, total RNA was isolated using TriZol reagent (Invitrogen). The isolated RNA is then reverse-transcribed using oligo(dT) primer and Mo-MLV reverse transcriptase (Invitrogen) with DNAse I (Ambion) treatment for 30 min. The one-tenth of the produced cDNA was amplified by PCR using Taq DNA polymerase (Invitrogen) and two reporter sequence-specific primers. The PCR products were fluorescently labeled by primer extension with 6-arboxyfluorescein (6-FAM) 5'-labeled reporter sequence-specific primer (2 min at 95 C, 20 s at 68 C and 10 min at 72 C) and these products were digested with 5U of HpaI (New England Biolabs) for 2h at 37 C. The fragments were purified using Qiaquick PCR columns (Qiagen), analyzed on an ABI 3130xL genetic analyzer (Applied Biosystems) with peak positions identified by using a set of X-rhodamine (ROX)-labeled MapMarker1000 molecular weight standards (BioVentures). The raw capillary electrophoresis data was processed using Attagraph software (Attagene).

SMILES	outcome	AC50
CCCCNC(=O)n1c(NC(=O)OC)nc2ccccc21	inactive	
COC(=O)C(C)Oc1ccc(Oc2ccc(Cl)cc2Cl)cc1 (stereo unspecified)	inactive	
CC(C)Oc1cc(-n2nc(C(C)(C)C)oc2=O)c(Cl)cc1Cl	inactive	
CCCC1COC(Cn2cncn2)(c2ccc(Cl)cc2Cl)O1 (stereo unspecified)	inactive	
Cc1c(F)c(F)c(COC(=O)C2C(/C=C(\Cl)C(F)(F)F)C2(C)C)c(F)c1F (stereo unspecified)	inactive	
CNC(=O)ON=CC(C)(C)SC	inactive	
O=C(Nc1ccccc1)Nc1ccnc(Cl)c1		30.1 µM (active)
CS/C(C)=N/OC(=O)N(C)SN(C)C(=O)O/N=C(\C)SC	inactive	
COP(N)(=O)SC (stereo unspecified)	inactive	
N#Cc1cc(Br)c(O)c(Br)c1	inactive	
CN(C)C(=S)SSC(=S)N(C)C	inactive	
C=CCC1=C(C)[C@@H](OC(=O)[C@@H]2[C@@H](C=C(C)C)C2(C)C)CC1=O	inactive	
CC(Oc1ccc(Cl)cc1Cl)C(=O)O (stereo unspecified)	inactive	
CCCCOC(=O)c1ccccc1C(=O)OCCCC	inactive	
CCCN(CCC)c1c([N+](=O)[O-])cc(S(N)(=O)=O)cc1[N+](=O)[O-]	inactive	
CCNc1nc(Cl)nc(NC(C)C)n1	inactive	
COC(=O)c1ccccc1C(=O)OC	inactive	
CCCCC(CC)COC(=O)c1ccccc1C(=O)OCC(CC)CCCC (stereo unspecified)	inactive	

SMILES	outcome	AC50
CC(C)C1(C)N=C(c2nc3ccccc3cc2C(=O)O)NC1=O (stereo unspecified)	inactive	
COc1nc(NC(C)C)nc(NC(C)C)n1	inactive	
CCON=C(CC)C1=C(O)CC(c2c(C)cc(C)cc2C)CC1=O (stereo unspecified)	inactive	
CCOc1cc(Oc2ccc(C(F)(F)F)cc2Cl)ccc1[N+](=O)[O-]	inactive	
C#CCOS(=O)OC1CCCCC1Oc1ccc(C(C)(C)C)cc1 (stereo unspecified)	inactive	
C=CC1(C)OC(=O)N(c2cc(Cl)cc(Cl)c2)C1=O (stereo unspecified)	inactive	
CCOC(=O)CC(SP(=S)(OC)OC)C(=O)OCC (stereo unspecified)	inactive	
COc1ccc(C(c2ccc(OC)cc2)C(Cl)(Cl)Cl)cc1	inactive	
Cc1ccc(-c2c(Cl)nc(C#N)n2S(=O)(=O)N(C)C)cc1	inactive	
C=CCC1=C(C)C(OC(=O)C2C(C=C(C)C)C2(C)C)CC1=O (stereo unspecified)	inactive	43.2 µM (active) and 105 µM (active)
CNC(=S)S	inactive	
N#CC(CCc1ccc(Cl)cc1)(Cn1cncn1)c1ccccc1 (stereo unspecified)	inactive	
CCOC(=O)C(Cl)Cc1cc(-n2nc(C)n(C(F)F)c2=O)c(F)cc1Cl (stereo unspecified)	inactive	
O=C(O)COc1nc(Cl)c(Cl)cc1Cl	inactive	
CON(C)C(=O)Nc1ccc(Cl)c(Cl)c1	inactive	
CCc1nn(C)c(C(=O)NCc2ccc(C(C)(C)C)cc2)c1Cl		0.709 µM (active)
COc1nc(C)nc(NC(=O)NS(=O)(=O)c2ccccc2CCC(F)(F)F)n1	inactive	
